Data: PubChem BioAssay (Tox21)
Records with an inconclusive call do not appear. A call without a number means that no potency is given here. Values without a mark were called inactive. Calls of active or inactive are those of the source. Unless noted, calls come from the whole dose curve.
Potency is the fitted concentration of half-maximal effect.

Molecular target: Thyrotropin receptor (Homo sapiens) (UniProt P16473)
Sequence (P16473 whole entry, looked up): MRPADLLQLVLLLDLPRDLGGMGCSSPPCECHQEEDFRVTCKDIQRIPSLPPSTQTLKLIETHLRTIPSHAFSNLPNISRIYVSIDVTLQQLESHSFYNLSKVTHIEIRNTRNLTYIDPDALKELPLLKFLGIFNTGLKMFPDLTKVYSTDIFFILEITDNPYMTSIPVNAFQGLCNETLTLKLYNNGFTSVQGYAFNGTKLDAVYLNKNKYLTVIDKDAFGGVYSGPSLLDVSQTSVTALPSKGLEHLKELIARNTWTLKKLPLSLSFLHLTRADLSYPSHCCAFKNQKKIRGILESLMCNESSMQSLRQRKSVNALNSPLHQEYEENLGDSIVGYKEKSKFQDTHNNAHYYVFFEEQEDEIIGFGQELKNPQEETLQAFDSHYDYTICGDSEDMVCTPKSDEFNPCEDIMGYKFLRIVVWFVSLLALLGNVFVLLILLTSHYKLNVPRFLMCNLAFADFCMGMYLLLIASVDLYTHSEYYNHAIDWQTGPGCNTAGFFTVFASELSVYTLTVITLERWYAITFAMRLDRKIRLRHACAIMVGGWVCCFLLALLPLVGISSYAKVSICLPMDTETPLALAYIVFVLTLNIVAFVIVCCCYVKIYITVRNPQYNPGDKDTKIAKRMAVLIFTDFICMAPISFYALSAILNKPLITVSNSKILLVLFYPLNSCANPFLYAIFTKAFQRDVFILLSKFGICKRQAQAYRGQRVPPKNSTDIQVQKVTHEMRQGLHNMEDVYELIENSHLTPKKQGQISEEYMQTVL
Assay: qHTS assay to identify small molecule agonists of the thyroid stimulating hormone receptor (TSHR) signaling pathway (AID 1224843); note: nearly all actives have a fitted effect of over 45% in size
Settings: TSHR-HEK293 cells, cAMP HTRF, agonist mode, 30 min; series mostly up to 92.4 µM
In short: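 Using 15 concentrations per compound in triplicate, cAMP production was monitored in TSHR-HEK293 cells after 30 min compound incubation at RT; HTRF reagents followed, with fluorescence intensity recorded after 1 h.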
For `NC(=O)CI`, the Potency was “inactive”.
For `CCOC(=O)[C@]1(c2ccccc2)Oc2ccccc2[C@@H]1N`, the Potency was “inactive”.
With `CCC(Cl)CCl` (stereo not drawn) the Potency was “inactive”.
For `Cc1ccccc1C(=O)Nc1cccc(OC(C)C)c1`, the Potency was “inactive”.
With `O=C(O)C(F)(F)C(F)(F)C(F)(F)C(F)(F)C(F)(F)C(F)(F)C(F)(F)C(F)(F)C(F)(F)F` the Potency was “inactive”.
In the case of `CCBr`, the Potency is reported as “inactive”.
In the case of `CCOP(=O)(OCC)SCCSCC`, the Potency is reported as “inactive”.
For `CC(=O)CCC(C)=O`, the Potency was “inactive”.
For `Nc1nc(=S)[nH][nH]1`, the Potency was “inactive”.
For `c1ccc(CN2CCNCC2)cc1`, the Potency was “inactive”.
In the case of `CC(C)(Cl)[N+](=O)[O-]`, the Potency is reported as “inactive”.
With `CN1C[C@H](CNC(=O)OCc2ccccc2)C[C@@H]2c3cccc4c3c(cn4C)C[C@H]21` the Potency was “inactive”.
In the case of `CC(=O)c1cc2c(cc1C)C(C)(C)C(C)CC2(C)C` (stereo not drawn), the Potency is reported as “inactive”.
For `CCOP(=O)(OCC)Oc1ccc([N+](=O)[O-])cc1`, the Potency was “inactive”.
With `COC(=O)C(Cl)C(=O)OC` the Potency was “inactive”.
With `O=C(NC(=O)c1c(F)cccc1F)Nc1ccc(OC(F)(F)C(F)OC(F)(F)F)c(Cl)c1` (stereo not drawn) the Potency was “inactive”.
With `CCCCC(CC)COP(=O)(Oc1ccccc1)Oc1ccccc1` (stereo not drawn) the Potency was 27.3 µM (active).
In the case of `CC(C)N(CCC(C(N)=O)(c1ccccc1)c1ccccn1)C(C)C` (stereo not drawn), the Potency is reported as “inactive”.
With `CCOP(O)OCC` the Potency was “inactive”.
For `O=C(O)CC(Cl)C(=O)O` (stereo not drawn), the Potency was “inactive”.
With `Nc1ccc([N+](=O)[O-])cc1[N+](=O)[O-]` the Potency was “inactive”.
Work on `NCC(CC(=O)O)c1ccc(Cl)cc1` (stereo not drawn) yielded an activation of 16.4% [at 0.349 µM].
For `BrCC(Br)C1CCC(Br)C(Br)C1` (stereo not drawn), the Potency was 48.3 µM (active).
With `CCC(C)(NC(=O)c1cc(Cl)c(C)c(Cl)c1)C(=O)CCl` (stereo not drawn) the Potency was 43.5 µM (active).
For `N#C/C(N)=C(/N)C#N`, the Potency was “inactive”.
With `BrCCCCBr` the Potency was “inactive”.
In the case of `Cn1sc(Cl)cc1=O`, the Potency is reported as “inactive”.
For `C=CC(=O)NCNC(=O)C=C`, the Potency was “inactive”.
For `S=C=NCc1ccccc1`, the Potency was “inactive”.
In the case of `C=CCN1CC[C@]23c4c5ccc(O)c4O[C@H]2C(=O)CC[C@@]3(O)[C@H]1C5`, the Potency is reported as “inactive”.
In the case of `COC(C)(C)CCC[C@H](C)C/C=C/C(C)=C/C(=O)OC(C)C`, the Potency is reported as “inactive”.
For `CC(C)(OO)c1ccccc1`, the Potency was 34.4 µM (active).
For `ClP(Cl)(Cl)(Cl)Cl`, the Potency was “inactive”.
With `CC(=O)C(C)(C)C` the Potency was “inactive”.
With `O=C(NCc1cccnc1)Nc1ccc([N+](=O)[O-])cc1` the Potency was “inactive”.
With `Cc1ccc(N)cc1C` the Potency was “inactive”.

Tested on: not listed separately
Assay: qHTS assay to identify small molecule agonists of the hypoxia (HIF-1) signaling pathway - cell viability counter screen (AID 1224844); note: nearly all actives have a fitted effect of over 50% in size
Settings: HRE-bla ME-180 viability, CellTiter-Glo luminescence, 17 h; series mostly up to 76.8 µM
In short: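 CellTiter-Glo luminescence read-out, 30 min RT, taken in the same wells as the beta-lactamase HRE reporter assay; HRE-bla ME-180 cells, 0.5% dialyzed FBS, 17 hr compound treatment at 37C, 5% CO2.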
For `NC(=O)CI`, the Potency was 35 µM (active).
For `CCOC(=O)[C@]1(c2ccccc2)Oc2ccccc2[C@@H]1N`, the Potency was “inactive”.
With `CCC(Cl)CCl` (stereo not drawn) the Potency was “inactive”.
In the case of `Cc1ccccc1C(=O)Nc1cccc(OC(C)C)c1`, the Potency is reported as 27.5 µM (active).
In the case of `O=C(O)C(F)(F)C(F)(F)C(F)(F)C(F)(F)C(F)(F)C(F)(F)C(F)(F)C(F)(F)C(F)(F)F`, the Potency is reported as 13.8 µM (active).
In the case of `CCBr`, the Potency is reported as “inactive”.
For `CCOP(=O)(OCC)SCCSCC`, the Potency was “inactive”.
In the case of `CC(=O)CCC(C)=O`, the Potency is reported as “inactive”.
For `Nc1nc(=S)[nH][nH]1`, the Potency was “inactive”.
In the case of `c1ccc(CN2CCNCC2)cc1`, the Potency is reported as “inactive”.
In the case of `CC(C)(Cl)[N+](=O)[O-]`, the Potency is reported as “inactive”.
With `CN1C[C@H](CNC(=O)OCc2ccccc2)C[C@@H]2c3cccc4c3c(cn4C)C[C@H]21` the Potency was “inactive”.
With `CC(=O)c1cc2c(cc1C)C(C)(C)C(C)CC2(C)C` (stereo not drawn) the Potency was 43.6 µM (active).
In the case of `CCOP(=O)(OCC)Oc1ccc([N+](=O)[O-])cc1`, the Potency is reported as “inactive”.
With `COC(=O)C(Cl)C(=O)OC` the Potency was “inactive”.
With `O=C(NC(=O)c1c(F)cccc1F)Nc1ccc(OC(F)(F)C(F)OC(F)(F)F)c(Cl)c1` (stereo not drawn) the Potency was “inactive”.
With `CCCCC(CC)COP(=O)(Oc1ccccc1)Oc1ccccc1` (stereo not drawn) the Potency was “inactive”.
In the case of `CC(C)N(CCC(C(N)=O)(c1ccccc1)c1ccccn1)C(C)C` (stereo not drawn), the Potency is reported as “inactive”.
In the case of `CCOP(O)OCC`, the Potency is reported as “inactive”.
With `O=C(O)CC(Cl)C(=O)O` (stereo not drawn) the Potency was “inactive”.
With `Nc1ccc([N+](=O)[O-])cc1[N+](=O)[O-]` the Potency was “inactive”.
`NCC(CC(=O)O)c1ccc(Cl)cc1` (stereo not drawn) gave an activity change, negative = cytotoxicity of -2.38% [at 0.29 µM].
In the case of `BrCC(Br)C1CCC(Br)C(Br)C1` (stereo not drawn), the Potency is reported as “inactive”.
With `CCC(C)(NC(=O)c1cc(Cl)c(C)c(Cl)c1)C(=O)CCl` (stereo not drawn) the Potency was 34.9 µM (active).
In the case of `N#C/C(N)=C(/N)C#N`, the Potency is reported as “inactive”.
With `BrCCCCBr` the Potency was “inactive”.
In the case of `Cn1sc(Cl)cc1=O`, the Potency is reported as “inactive”.
In the case of `C=CC(=O)NCNC(=O)C=C`, the Potency is reported as “inactive”.
In the case of `S=C=NCc1ccccc1`, the Potency is reported as “inactive”.
For `C=CCN1CC[C@]23c4c5ccc(O)c4O[C@H]2C(=O)CC[C@@]3(O)[C@H]1C5`, the Potency was “inactive”.
With `COC(C)(C)CCC[C@H](C)C/C=C/C(C)=C/C(=O)OC(C)C` the Potency was “inactive”.
In the case of `CC(C)(OO)c1ccccc1`, the Potency is reported as “inactive”.
In the case of `ClP(Cl)(Cl)(Cl)Cl`, the Potency is reported as “inactive”.
In the case of `CC(=O)C(C)(C)C`, the Potency is reported as “inactive”.
With `O=C(NCc1cccnc1)Nc1ccc([N+](=O)[O-])cc1` the Potency was “inactive”.
In the case of `Cc1ccc(N)cc1C`, the Potency is reported as “inactive”.

Tested on: not listed separately
Assay: qHTS assay to identify small molecule agonists of H2AX (AID 1224845; active = well fitted activation curve with a large enough effect in the signal ratio in the repeat runs, not every such curve was filed as active; the % refers to the signal ratio)
Settings: CHO-K1 phospho-H2AX Ser139 HTRF, 3 h; series mostly up to 154 µM
In short: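 Wild-type CHO-K1 cells plated overnight, then exposed 3 hr at 37C to compounds at 15 concentrations (0.76% DMSO). Lysed, then HTRF anti-pH2AX(S139)-cryptate/anti-H2AX-d2 detection after 24 hr at room temperature; emissions 665 and 620 nm.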
For `NC(=O)CI`, the Potency was “inactive”.
For `CCOC(=O)[C@]1(c2ccccc2)Oc2ccccc2[C@@H]1N`, the Potency was “inactive”.
For `Cc1ccccc1C(=O)Nc1cccc(OC(C)C)c1`, the Potency was “inactive”.
For `O=C(O)C(F)(F)C(F)(F)C(F)(F)C(F)(F)C(F)(F)C(F)(F)C(F)(F)C(F)(F)C(F)(F)F`, the Potency was “inactive”.
For `CC(=O)CCC(C)=O`, the Potency was “inactive”.
In the case of `c1ccc(CN2CCNCC2)cc1`, the Potency is reported as “inactive”.
With `CN1C[C@H](CNC(=O)OCc2ccccc2)C[C@@H]2c3cccc4c3c(cn4C)C[C@H]21` the Potency was “inactive”.
With `CC(=O)c1cc2c(cc1C)C(C)(C)C(C)CC2(C)C` (stereo not drawn) the Potency was 101 µM (active).
With `CCOP(=O)(OCC)Oc1ccc([N+](=O)[O-])cc1` the Potency was “inactive”.
With `COC(=O)C(Cl)C(=O)OC` the Potency was “inactive”.
In the case of `CCCCC(CC)COP(=O)(Oc1ccccc1)Oc1ccccc1` (stereo not drawn), the Potency is reported as “inactive”.
For `CC(C)N(CCC(C(N)=O)(c1ccccc1)c1ccccn1)C(C)C` (stereo not drawn), the Potency was “inactive”.
In the case of `CCOP(O)OCC`, the Potency is reported as “inactive”.
For `Nc1ccc([N+](=O)[O-])cc1[N+](=O)[O-]`, the Potency was “inactive”.
Work on `NCC(CC(=O)O)c1ccc(Cl)cc1` (stereo not drawn) yielded an activation (H2AX phosphorylation) of 0.429% [at 0.582 µM].
In the case of `BrCC(Br)C1CCC(Br)C(Br)C1` (stereo not drawn), the Potency is reported as “inactive”.
With `CCC(C)(NC(=O)c1cc(Cl)c(C)c(Cl)c1)C(=O)CCl` (stereo not drawn) the Potency was “inactive”.
For `BrCCCCBr`, the Potency was “inactive”.
For `S=C=NCc1ccccc1`, the Potency was “inactive”.
In the case of `C=CCN1CC[C@]23c4c5ccc(O)c4O[C@H]2C(=O)CC[C@@]3(O)[C@H]1C5`, the Potency is reported as “inactive”.
In the case of `O=C(NCc1cccnc1)Nc1ccc([N+](=O)[O-])cc1`, the Potency is reported as “inactive”.
